Test results as given in PubChem BioAssay (EPA / NIEHS).
Activity calls are given as the source filed them. The calls were made as follows: active = hit-call score of the fitted dose curve at least 0.9, where 1 is the maximum; inactive = score below 0.9.

Read-out: Interferon-gamma inducible Protein 10 (IP10), CXCL10 (gene 3627)
Test: BSK_hDFCGF_IP10: BioMAP Diversity Plus: hDFCGF Assay for Interferon-gamma inducible Protein 10 (IP10) Biomarker Activity (AID 2283053)
Conditions: primary human foreskin fibroblasts; actives raise or lower the signal
Procedure: BSK_hDFCGF is a cell-based, multiplexed-readout assay that uses foreskin fibroblast, a human skin primary cell, with measurements taken at 24 hours after chemical dosing in a 96-well plate.BSK_hDFCGF_IP10 is an assay component measured in the BSK_hDFCGF assay. It measures IP-10 antibody related to regulation of gene expression using ELISA technology.Data from the assay component BSK_hDFCGF_IP10 was analyzed into 1 assay endpoint. This assay endpoint, BSK_hDFCGF_IP10, was analyzed with bidirectional fitting relative to DMSO as the negative control and baseline of activity. Using a type of binding reporter, gain or loss-of-signal activity can be used to understand changes in the signaling as they relate to the gene CXCL10. Furthermore, this assay endpoint can be referred to as a primary readout, because this assay has produced multiple assay endpoints where this one serves a signaling function. To generalize the intended target to other relatable targets, this assay endpoint is annotated to the cytokine intended target family, where the subfamily is chemotactic factor.
The levels of cell surface (or secreted, indicated by the prefix "s") biomarker endpoints were measured by ELISA. Overt cytotoxicity to cells in confluent adherent cultures (all systems other than the BT system) was assessed by measuring total protein levels using sulforhodamine B (SRB) staining in parallel cultures at the time of biomarker measurements, indicated as SRB endpoints. For proliferation assays for adherent cell types, individual cell types are cultured at sub-confluence and relative cell numbers quantified by SRB staining at time points optimized for each system (48 h: 3C and CASM3C systems; 72 h: BT and HDF3CGF systems; 96 h: SAg system). SRB was performed by staining cells with 0.1% SRB after fixation with 10% TCA and reading wells at 560 nm.Viability and proliferation of PBMC (T cells) was quantified by Alamar Blue reduction for the SAg and BT systems. For PBMC viability (referred to as PBMC Cytotoxicity within the assay endpoint names), cells were plated (75,000/well in a 96-well plate) and then chemical samples added for 1 h before addition of activators, SEB and TSST-1 (20 ng/mL final concentration each). Cells were incubated for 90 h. Then, Alamar Blue (20 uL/well) (Invitrogen, Cat DAL1100) was added for 6 h, and the plates were read with a fluorescence microplate reader at 546/580 nm (excitation/emission). For PBMC proliferation, cells were plated and activated as above but incubated for only 16 h prior to addition of Alamar Blue. Plates were read after 6 h.

With `O=C(N[C@@H](Cc1ccccc1)[C@@H](O)C(=O)N1C[C@@H](O)[C@@H](O)C1)c1cc2cc(Cl)ccc2[nH]1` as the molecule, how does the outcome read?
Its outcome is “inactive”.

How did the outcome turn out when `CCCCCCCC=O` was run?
Its outcome is “inactive”.

How did the outcome turn out when `C[Si]1(C)O[Si](C)(C)O[Si](C)(C)O[Si](C)(C)O1` was run?
The outcome was “inactive”.

Which outcome does the source give for `CCCCc1ccc2c(n1)[C@@H](c1ccc(OC)cc1C[C@H](C)C(=O)O)[C@H](C(=O)O)[C@H]2c1ccc2c(c1)OCO2` here?
Its outcome is “inactive”.

With `FC(F)(F)C(F)(F)C(F)(F)C(F)(F)C(F)(F)C(F)(F)CCI` as the molecule, how does the outcome read?
Its outcome is “inactive”.

With `Cc1ccc2ncccc2c1` as the molecule, how does the outcome read?
The outcome was “inactive”.

`COCCOCCOC` was tested. Which outcome did it give?
Its outcome is “inactive”.

For `CC1(C)CC(N=C=O)CC(C)(CN=C=O)C1` (stereo not given), which outcome is on record?
Its outcome is “inactive”.

Which outcome does the source give for `CC(CO)OC(C)CO` (stereo not given) (tested in a mixture with another compound) here?
Its outcome is “inactive”.

Which outcome does the source give for `O=[N+]([O-])C(CO)(CO)CO` here?
The outcome was “inactive”.

`O=c1c(O)c(-c2ccc(O)c(O)c2)oc2cc(O)cc(O)c12` was tested. Which AC50 did it give?
Its AC50 is 20 µM (active).

`CN1CCCC1=O` was tested. Which outcome did it give?
The outcome was “inactive”.

With `Nc1ccc(S(=O)(=O)c2ccc(N)cc2)cc1` as the molecule, how does the outcome read?
Its outcome is “inactive”.

With `Nc1ccccc1N` as the molecule, how does the outcome read?
The outcome was “inactive”.

For `CN1CCN(Cc2cc(-c3ccc4[nH]c(=O)oc4c3)co2)[C@@H](c2ccc(F)cc2)C1`, which outcome is on record?
The outcome was “inactive”.

How did the outcome turn out when `CCCCCCCCCCCCCCCCCC(=O)O` was run?
Its outcome is “inactive”.

How did the outcome turn out when `Cc1ccc(C)c(C)c1` was run?
The outcome was “inactive”.

For `Nc1ccc2c(c1)C(=O)c1ccccc1C2=O`, which outcome is on record?
Its outcome is “inactive”.

For `O=C(OCCCCCOC(=O)c1ccccc1)c1ccccc1`, which outcome is on record?
Its outcome is “inactive”.

How did the outcome turn out when `NCC1(Cc2noc(=O)[nH]2)CCCCC1` was run?
Its outcome is “inactive”.

With `CC(C)c1ccc(C(=O)N=C(N)N)cc1S(C)(=O)=O` as the molecule, how does the outcome read?
Its outcome is “inactive”.

`Cc1cc(NC(=O)C(=O)O)cc(C)c1Oc1ccc(O)c2c1CCC2` was tested. Which outcome did it give?
The outcome was “inactive”.

`NC(=O)Cn1c(=O)cc(CCN2CCN(c3nccc4sccc34)CC2)c2ccc(F)cc21` was tested. Which outcome did it give?
Its outcome is “inactive”.

For `COc1cc(S(=O)(=O)O)c(C)cc1N=Nc1c(O)ccc2cc(S(=O)(=O)O)ccc12`, which outcome is on record?
The outcome was “inactive”.

`Cc1cccc(C)c1O` was tested. Which outcome did it give?
Its outcome is “inactive”.

Which outcome does the source give for `CCCCCCCCCCCC(=O)OC` here?
Its outcome is “inactive”.

For `Cc1ccc(Cl)cc1`, which outcome is on record?
The outcome was “inactive”.

Which outcome does the source give for `O=C(O)Cc1ccccc1Nc1c(Cl)cccc1Cl` here?
The outcome was “inactive”.

How did the outcome turn out when `NCCO` was run?
Its outcome is “inactive”.

How did the outcome turn out when `Cc1oc(-c2ccccc2)nc1CCOc1cccc2c1ccn2CCC(=O)O` was run?
The outcome was “inactive”.

`CC(=O)OC/C=C(\C)CCC=C(C)C` was tested. Which outcome did it give?
Its outcome is “inactive”.

How did the outcome turn out when `CCOC(=O)CCC(=O)OCC` was run?
The outcome was “inactive”.

For `CCCCCCC(=O)OCC`, which outcome is on record?
Its outcome is “inactive”.

Which outcome does the source give for `CNC(=O)[C@H]1O[C@@H](n2cnc3c(NCc4cc(Cl)ccc4OCc4cc(C)no4)ncnc32)[C@H](O)[C@@H]1N` here?
The outcome was “inactive”.

For `CCc1c(C(=O)NN2CCCCC2)nn(-c2ccc(Cl)cc2Cl)c1-c1ccc(Br)cc1`, which AC50 is on record?
The AC50 was 4.55 µM (active).

`CCCCCCOCCO` was tested. Which outcome did it give?
The outcome was “inactive”.

How did the outcome turn out when `CCNc1cccc(C)c1` was run?
The outcome was “inactive”.

For `C[C@]12C=CC(=O)C=C1CC[C@@H]1[C@@H]2C(=O)C[C@@]2(C)[C@H]1CC[C@]2(O)C(=O)CO`, which outcome is on record?
The outcome was “inactive”.

`CCCCCCCCCCO` was tested. Which outcome did it give?
Its outcome is “inactive”.

With `c1cc(-c2ccncc2)ccn1` as the molecule, how does the outcome read?
Its outcome is “inactive”.
